Unmarked numbers belong to inactive results. Active and inactive are the calls of the source.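 How the source made its calls: active means calcium response above 60% of the acetylcholine maximum at human M5, as a positive modulator; inactive means the rest.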

The target in this assay is Muscarinic acetylcholine receptor M5 (Homo sapiens) (UniProt P08912). Put plainly: potentiators of ACh response at human M5 – cell-based, single concentration, CHO-K1 hM5, calcium flux (AID 743100). The following applies: CHO-K1 hM5, Fluo-4 calcium flux, ACh EC20, active compounds read high; at 10 µM unless noted. For orientation: A change in cytosolic calcium serves as a functional read-out for many receptors and channels.
Sequence of Muscarinic acetylcholine receptor M5 (Homo sapiens) (P08912 whole entry, looked up): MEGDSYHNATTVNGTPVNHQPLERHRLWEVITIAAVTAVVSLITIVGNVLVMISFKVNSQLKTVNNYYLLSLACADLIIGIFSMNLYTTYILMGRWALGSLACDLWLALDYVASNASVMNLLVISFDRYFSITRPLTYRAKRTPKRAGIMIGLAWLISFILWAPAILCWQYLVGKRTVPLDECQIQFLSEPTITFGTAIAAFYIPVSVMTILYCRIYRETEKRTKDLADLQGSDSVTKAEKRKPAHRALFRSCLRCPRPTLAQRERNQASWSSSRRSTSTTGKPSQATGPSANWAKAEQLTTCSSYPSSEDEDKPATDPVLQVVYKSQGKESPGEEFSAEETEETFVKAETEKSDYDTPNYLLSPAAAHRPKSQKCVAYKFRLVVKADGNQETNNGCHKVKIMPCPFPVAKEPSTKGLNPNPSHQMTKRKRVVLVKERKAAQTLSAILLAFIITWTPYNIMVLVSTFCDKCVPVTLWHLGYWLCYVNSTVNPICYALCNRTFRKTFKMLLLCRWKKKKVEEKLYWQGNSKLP
Regarding `CCN(Cc1ccccc1)C(=O)C1CCN(S(=O)(=O)c2cccnc2)CC1`, the % ACh max response was 34.5%.
Turning to `CCNC(=O)C1(Cc2ccccc2)CCN(S(=O)(=O)c2ccc3occc3c2)CC1`, the % ACh max response was 22.2%.
To `CCN(Cc1ccccc1)C(=O)C1CCN(S(=O)(=O)c2ccc(OC)cc2)CC1` belongs 78.4% [at 30 µM] (active); to `CC1c2ccccc2CCN1C(=O)C1CCN(S(=O)(=O)c2ccc3occc3c2)CC1` (configuration not stated), 28.5%.
Consider `CCN(Cc1ccccc1)C(=O)C1CCN(S(=O)(=O)c2cnc[nH]2)CC1`, for which the % ACh max response was 33.7% [at 30 µM].
As for `CCN(Cc1ccccc1)C(=O)C1CCN(S(=O)(=O)c2ccc3c(cnn3C)c2)CC1`, the % ACh max response is 63.3% (active).
For `CCN(Cc1ccccc1)C(=O)C1CCN(S(=O)(=O)c2ccc3c(c2)OCCO3)CC1` the value was 72.2% [at 30 µM] (active); for `CCN(Cc1ccccc1)C(=O)C1CCN(S(=O)(=O)c2cccc(Cl)c2)CC1`, 65.3% [at 30 µM] (active).
To `CCN(Cc1ccccc1)C(=O)C1CCN(S(=O)(=O)c2ccccc2)CC1` belongs 71.5% [at 30 µM] (active); to `CCN([C@H](C)c1ccccc1)S(=O)(=O)C1CCN(S(=O)(=O)c2ccc3[nH]ncc3c2)CC1`, 18.7%; to `CCN(Cc1ccccc1)C(=O)C1CCN(S(=O)(=O)c2c(C)noc2C)CC1`, 25.9% [at 30 µM].
To `CCN(Cc1ccccc1OC)C(=O)C1CCN(S(=O)(=O)c2ccc3cn[nH]c3c2)CC1` belongs 84.5% (active); to `CCN(Cc1ccccc1)C(=O)C1CCN(S(=O)(=O)c2cccc3c2OCCO3)CC1`, 48% [at 30 µM].
In the case of `CCCc1ccc(S(=O)(=O)N2CCC(C(=O)N(CC)Cc3ccccc3)CC2)cc1`, the % ACh max response is 62.9% [at 30 µM] (active).
For `CC1c2ccccc2CCN1C(=O)C1CCN(S(=O)(=O)c2ccc3[nH]ncc3c2)CC1` (configuration not stated) the value was 40.4%.
For `CCN(Cc1ccccc1)C(=O)C1CCN(S(=O)(=O)c2cccc(F)c2)CC1` the value was 63.2% [at 30 µM] (active); for `CCN(Cc1cccnc1)C(=O)C1CCN(S(=O)(=O)c2ccc3cn[nH]c3c2)CC1`, 19.8%.
On to `CCN(Cc1cc(F)ccc1F)C(=O)C1CCN(S(=O)(=O)c2ccc3cn[nH]c3c2)CC1`, for which the % ACh max response was 57.2%.
For `CCN(CC1CCN(S(=O)(=O)c2ccc(OC(F)(F)F)cc2)CC1)C(=O)c1ccccc1` the value was 10.5%; for `CCN(Cc1ccccc1F)C(=O)C1CCN(S(=O)(=O)c2ccc3cn[nH]c3c2)CC1`, 69.8% (active); for `CCN(Cc1ccccc1C)C(=O)C1CCN(S(=O)(=O)c2ccc3cn[nH]c3c2)CC1`, 85.1% (active).
For the molecule `CCN(Cc1ccc(OC(F)(F)F)cc1)C(=O)C1CCN(S(=O)(=O)c2ccc3cn[nH]c3c2)CC1`, the % ACh max response is 40.8%.
For `CCN(Cc1ccccc1)C(=O)C1CCN(S(=O)(=O)c2ccccc2F)CC1` the value was 38.4% [at 30 µM].
To `CCN(CC1CCN(S(=O)(=O)c2ccc(OC)cc2)CC1)C(=O)c1ccccc1` belongs 15.2%; to `CCN(Cc1ccc(-c2ccccc2)cc1)C(=O)C1CCN(S(=O)(=O)c2ccc3cn[nH]c3c2)CC1`, 24.8%; to `CCN(Cc1cccc(Cl)c1)C(=O)C1CCN(S(=O)(=O)c2ccc3cn[nH]c3c2)CC1`, 73.9% (active).
As to `CCN(Cc1ccccc1)C(=O)C1CCN(S(=O)(=O)c2ccccc2C(F)(F)F)CC1`, the % ACh max response was 21.7% [at 30 µM].
In the case of `CCN(C(=O)C1CCN(S(=O)(=O)c2ccc3c(c2)CCO3)CC1)[C@H](C)c1ccccc1`, the % ACh max response was 97.5% (active).
To `CCN(CC1CCN(S(=O)(=O)c2ccc3occc3c2)CC1)C(=O)c1ccccc1` belongs 10.9%.
To `CCN(Cc1ccccc1)C(=O)C1CCN(S(=O)(=O)c2ccc(C)cc2)CC1` belongs 73.7% [at 30 µM] (active); to `COc1cccc(S(=O)(=O)N2CCC(CN(Cc3ccccc3)C(C)=O)CC2)c1`, 12.7%.
`CCN(Cc1ccccc1)C(=O)C1CCN(S(=O)(=O)Cc2ccc(Br)cc2)CC1`: the % ACh max response is 26.2% [at 30 µM].

For the origin of these results see PubChem BioAssay AID743100 (Vanderbilt Specialized Chemistry Center, 2013).
